Experimental data as given in PubChem BioAssay.
“And” between values parts separate entries of the source, which are not always exact repeats. Equal entries are not always repeated.

experiment: adipocyte viability effects, profiling panel, cell-based, 3T3-L1 adipocytes, calcein-AM fluorescence, 48 h, basal (AID 1163); details: 3T3-L1 adipocytes viability, higher = more signal; also: test concentration not given here

**Q.** With COC(=O)C1=C(C)N(Cc2ccccc2)[C@]23O[C@](C(=O)OC)(C(=O)N2[C@@H]1c1ccccc1)[C@@H](C(=O)OC)[C@H]3C(=O)OC as the compound, how does the z-score read?
**A.** -0.0502 and -0.386

**Q.** Which z-score does the source give for CO[C@@H]1COC(=O)CC=C[C@H](C)COC(=O)[C@H](C)NC(=O)CC=C[C@H]1C here?
**A.** 0.31

**Q.** With COC(=O)C1=C(C)N(Cc2ccccc2)C2=C(C(C)=O)[C@H](c3ccccc3)[C@@](O)(C(=O)OC)C(=O)N2[C@@H]1c1ccccc1 as the compound, how does the z-score read?
**A.** -0.0798 and 0.56

**Q.** For C[N+](C)(C)CCCCNC(=O)[C@H]1C[C@H]2C(=O)N[C@@H](CCCC[N+](C)(C)C)C(=O)N2[C@H]1c1cccc(OCCO)c1, which z-score is on record?
**A.** -0.488 and -0.571

**Q.** Which z-score does the source give for CCOC(=O)NN=C1C[C@@H](O)[C@@H](O)[C@@H]2[C@@H]3C(=O)N(Cc4ccc5c(c4)OCO5)C(=O)[C@@H]3CC[C@@H]12 here?
**A.** -0.54

**Q.** Which z-score does the source give for C[N+](C)(C)CCCCNC(=O)[C@H]1C[C@H]2C(=O)N[C@@H](CCCC[N+](C)(C)C)C(=O)N2[C@H]1c1ccc(O)cc1 here?
**A.** -1.46 and 0.308

**Q.** With O=c1n(-c2ccccc2)c(=O)n2n1CC[C@@H]1C(=NOC[C@@H](O)COCc3ccco3)[C@H]3O[C@H]3[C@@H](O)[C@@H]12 as the compound, how does the z-score read?
**A.** 0.581 and -0.304

**Q.** For C=C[C@@H](C)[C@H](O)c1ccc(O)c2ccccc12, which z-score is on record?
**A.** -0.134 and 0.136

**Q.** Which z-score does the source give for COC(=O)C1=C(C)N(Cc2ccccc2)C2=C(C(C)=O)C[C@@](O)(C(=O)OC)C(=O)N2[C@@H]1c1ccccc1 here?
**A.** 0.501 and 0.0527

**Q.** For CCC[C@@H]1C[C@@]1(CCC)[C@@H](NC(=O)c1ccc(-c2ccccc2)cc1)c1cccc(Cl)c1, which z-score is on record?
**A.** -0.882 and -0.867

**Q.** With C=CCN(CCCC)C(=O)C1N(CCOCCO)C(=O)C2C(C(=O)O)C3C=CC21O3 (stereo not given) as the compound, how does the z-score read?
**A.** 0.28 and -0.404

**Q.** With C=CCN(Cc1ccccc1)C(=O)C1N(CCOCCO)C(=O)C2C(C(=O)O)C3C=CC21O3 (stereo not given) as the compound, how does the z-score read?
**A.** 1 and 0.0853

**Q.** For C=CC[C@@H](O)c1ccc(O)c2ccccc12, which z-score is on record?
**A.** -0.0851 and -0.0172

**Q.** For CO[C@@H]1C=CCC(=O)N2CCC[C@H]2C(=O)OC[C@H](C)C(=O)OC[C@H]1C, which z-score is on record?
**A.** 0.345

**Q.** Which z-score does the source give for CN1C(=O)C2CC=C([C@H]3Oc4ccccc4S(=O)(=O)N4CCC[C@@H]34)CC2C1=O (stereo not given in full) here?
**A.** -0.109 and 0.323

**Q.** For CCOC(=O)c1ccc(NC(=O)O[C@H]2[C@H](OC(=O)Nc3ccccc3)[C@@H](OC(=O)Nc3ccccc3)[C@@H](OC)O[C@@H]2CO)cc1, which z-score is on record?
**A.** 1.79 and 1.14

**Q.** Which z-score does the source give for C=CCN(Cc1ccccc1)C(=O)C(c1cccs1)N(C(=O)/C=C\C(=O)O)c1c(Cl)cccc1CO (stereo not given) here?
**A.** 0.036 and -0.0047

**Q.** With CC(CO)N1C(=O)[C@@H]2C3C(=O)OCCC=C[C@H]3OC23C=CCN(CCN2CCOCC2)C(=O)[C@@H]13 (stereo not given in full) as the compound, how does the z-score read?
**A.** -0.465 and 0.0431

**Q.** For CO[C@H]1COC(=O)CC=C[C@@H](C)COC(=O)[C@@H](OCc2ccccc2)C=C[C@@H]1C, which z-score is on record?
**A.** 0.146

**Q.** For CCCC[C@@H]1CN2[C@@H](CC[C@@H](C)[C@@H]2c2ccc(Br)cc2)C(=O)O1, which z-score is on record?
**A.** -0.857 and -0.567

**Q.** For CCN1C(=O)[C@H]2[C@H]3[C@H](O)[C@H](O)CC(=NOC[C@@H](O)COCc4ccco4)[C@@H]3CC[C@H]2C1=O, which z-score is on record?
**A.** -0.233 and 1.1

**Q.** With C=CCN(CCCCC)C(=O)C(c1cccs1)N(C(=O)/C=C\C(=O)O)c1ccc(CCO)cc1 (stereo not given) as the compound, how does the z-score read?
**A.** -4.27 and -0.651

**Q.** For C=CCN(C(=O)C1N(c2c(Cl)cccc2CO)C(=O)C2C(C(=O)O)C3C=CC21O3)c1ccc(OC)cc1 (stereo not given), which z-score is on record?
**A.** 1.02 and 0.581

**Q.** For C=CCN(CCCC)C(=O)C1N(C(C)(C)CO)C(=O)C2C(C(=O)O)C3C=CC21O3 (stereo not given), which z-score is on record?
**A.** 0.75 and 0.349

**Q.** With C=C[C@@H](C)[C@@H](O)c1ccc(OCCO)cc1 as the compound, how does the z-score read?
**A.** 0.513 and 0.464

**Q.** With C=CCN(CCCCC)C(=O)C1N(C(C)(C)CO)C(=O)C2C(C(=O)O)C3C=CC21O3 (stereo not given) as the compound, how does the z-score read?
**A.** -0.472 and -0.0106

**Q.** Which z-score does the source give for CCOC(=O)[C@@H]1CC2O[C@]23C[C@@H]1C(=O)N1CCC[C@@H]1[C@H]3O[Si](C)(C)C(C)(C)C (stereo not given in full) here?
**A.** 0.838 and 0.26

**Q.** Which z-score does the source give for CCOC(=O)C[C@H]1[C@H](OC(=O)c2ccccc2-c2ccccc2)[C@@H](NC(=O)Cc2ccc(OC)cc2)c2cc(OCCCO)ccc2N1C(=O)Cc1ccc(OC)cc1 here?
**A.** 1.92 and 0.0868

**Q.** For COC(=O)CC=C[C@@H](C)[C@@H](CO)NS(=O)(=O)c1ccc(C)cc1, which z-score is on record?
**A.** -0.466 and -0.0209

**Q.** With C[N+](C)(C)CCCCCCNC(=O)[C@@H]1C[C@@H]2C(=O)N[C@@H](CCCC[N+](C)(C)C)C(=O)N2[C@@H]1c1ccc(O)cc1 as the compound, how does the z-score read?
**A.** -0.266 and -0.25

**Q.** Which z-score does the source give for COC(=O)C1=C(C)N(Cc2ccccc2)C2=C3C(=O)CCC[C@@H]3[C@@](O)(C(=O)OC)C(=O)N2[C@@H]1c1ccccc1 here?
**A.** 0.662 and -0.219

**Q.** With O=C1C[C@]2(c3ccc([N+](=O)[O-])cc3)C(=O)N(Cc3ccccc3)c3cc(CO)ccc3[C@H]2N1C1CCCCC1 as the compound, how does the z-score read?
**A.** 0.43 and 1.53

**Q.** Which z-score does the source give for CC(C)=CCCC(C)=CCON=C1C[C@@H](O)[C@@H](O)[C@@H]2[C@@H]3C(=O)N([C@@H](C)c4ccccc4)C(=O)[C@@H]3CC[C@H]12 here?
**A.** 0.2

**Q.** For C[C@@H]1CC[C@H]2C(=O)NC[C@@H](O)CN2[C@H]1c1ccc(Br)cc1, which z-score is on record?
**A.** -0.856 and 0.491

**Q.** For COc1ccc(O[C@H]2C=C[C@@H](c3ccccc3)O[C@@H]2COC(=O)CCC(C)=NO[C@H](C)c2cn([C@H](CO)Cc3ccccc3)nn2)cc1, which z-score is on record?
**A.** 0.498 and 0.0533

**Q.** Which z-score does the source give for C=CCN(CCCC)C(=O)C(c1cccs1)N(C(=O)/C=C\C(=O)O)c1c(Cl)cccc1CO (stereo not given) here?
**A.** 0.441 and 0.526

**Q.** With CC(CO)N1C(=O)[C@@H]2C3C(=O)OCCC=C[C@H]3OC23C=CCN(c2ccc(Cl)cc2)C(=O)[C@@H]13 (stereo not given in full) as the compound, how does the z-score read?
**A.** 0.194 and 0.458

**Q.** Which z-score does the source give for C=CCN(C(=O)C(c1cccs1)N(CCOCCO)C(=O)/C=C\C(=O)O)C(C)(C)C (stereo not given) here?
**A.** -0.515 and -0.161

**Q.** For C=C[C@H](OC)[C@@H](O)c1ccc(O)c(F)c1, which z-score is on record?
**A.** -0.345 and -0.128

**Q.** With CC(CO)N1C(=O)[C@@H]2C3C(=O)OCCC=C[C@H]3OC23C=CCN(C(C)(C)C)C(=O)[C@@H]13 (stereo not given in full) as the compound, how does the z-score read?
**A.** -0.142 and -0.791
